In the library only some 1.1% were active in any assay of this set; here they are far more common.
TcdB GH inh: inhibitors of Clostridioides difficile toxin B glycohydrolase; P18177; TcdB glycohydrolase enzymatic assay, plate reader; inhibition, % at 9.99 µM; actives 0.24% (n = 350,000); AID 652162; in the data active = inhibition above about 10%
PfHsp40 rescue: restores yeast growth despite PfHsp40 toxicity | growth rescue, % at 12.5 µM | S. cerevisiae expressing PfHsp40, growth rescue, ATP luminescence | AID 504582 | actives 0.68% (n = 340,000); in the data active = growth rescue above about 28%, passing the limit was not always enough;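 note: yeast W303a lacking pdr1 and pdr3 grown in galactose medium; growth measured after three days at 30 °C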
Mtb BioA inh: blocks M. tuberculosis BioA enzyme activity | actives 0.096% (n = 360,000) | inhibition, % at 9.99 µM | purified M. tuberculosis BioA enzyme, plate reader; in the data active = inhibition above about 40%
FadD28 binding: inhibitors of Mycobacterium tuberculosis FadD28 bisubstrate binding | FadD28 bisubstrate probe binding, fluorescence polarization | inhibition, % at 12.5 µM | actives 0.22% (n = 360,000); in the data active = inhibition above about 8.5%, passing the limit was not always enough
PrP 5UTR inh: inhibition of PrP 5' UTR reporter expression; AID 488862; inhibition, % (concentration not given with the values); cell-based PrP 5' UTR mRNA reporter, plate reader; actives 0.35% (n = 340,000); in the data active = inhibition above about 52%; note: 0 = median of the neutral control wells
* marks the source's active call; other numbers are inactive results; · = no result shown.

SMILES | TcdB GH inh | PfHsp40 rescue | Mtb BioA inh | FadD28 binding | PrP 5UTR inh
O=C(NC(=S)NCc1ccccc1)c1cccc(Cl)c1 | -7.2 | 28.9* | 0.7 | -1.3 | -8.7
O=C(O)C(c1ccccc1)N1C(=O)/C(=C\c2ccc(-c3ccccc3Cl)o2)SC1=S (centres undefined) | -0.6 | 0.7 | 3.8 | 11.2* | -22.0
CC(C)NC(=O)N1[C@@H]2CN(C(=O)c3ccc(F)cc3)c3ccccc3[C@@H]2[C@@H]1CO | · | · | -0.7 | · | ·
Nc1ccc(-c2cc3ccccc3oc2=O)cc1 | 1.3 | -0.6 | 0.0 | 0.8 | 84.7*
CC(=O)N1[C@@H](CO)[C@@H]2c3ccccc3N(C(=O)Nc3cc(F)ccc3F)C[C@@H]21 | -0.3 | · | -1.5 | · | ·
CCOC(=O)CSc1nnc(CNC(=O)c2cccc(C)c2)n1C | -0.3 | 47.4* | · | -5.5 | -27.8
CCOc1cc(C2C(C(=O)c3ccc(C)o3)=C(O)C(=O)N2CCc2ccccc2)ccc1O (centres undefined) | · | 76.8* | -0.3 | -0.3 | -20.0
O=C(COc1ccccc1)NCC(=O)N/N=C/c1cccs1 | 1.1 | -1.8 | -1.6 | -1.3 | -10.2
Cn1cccc1/C=C1/C(=O)NC(=S)N(Cc2ccc(F)cc2)C1=O | 0.6 | -0.9 | -1.6 | 44.0* | -5.2
S=C(NCCN1CCOCC1)Nc1ccc(Nc2ccccc2)cc1 | 31.4* | -0.3 | 2.5 | 1.1 | -9.8
COc1ccc(CNC(=O)[C@]2(C)CCC[C@@]3(C)C4CC[C@@]5(C)C[C@]4(CCC32)CC5=O)cc1 (some centres undefined) | -0.2 | 162.5* | -1.4 | -2.8 | -11.6
Cc1cccc(NC(=S)N(C)Cc2cn(C)c3ccccc23)c1 | 2.1 | -0.3 | 0.7 | 2.3 | -7.3
O=C(Cc1ccccn1)c1ccncc1 | 10.4* | -1.9 | -0.6 | -2.8 | 9.1
COc1ccccc1NS(=O)(=O)c1cc(NC(=O)CNC(=O)c2cc(C)cc(C)c2)ccc1C | · | -0.6 | -1.0 | -4.5 | -35.8
CC(C)NC(=O)N[C@H]1CC[C@H](CCn2cc(-c3ccccc3)nn2)O[C@@H]1CO | -0.4 | · | -0.2 | · | ·
C[C@H]1CN([C@@H](C)CO)C(=O)c2cc(NS(=O)(=O)c3cn(C)cn3)ccc2O[C@H]1CN(C)C | 0.3 | · | 2.2 | · | ·
C[C@H]1CN([C@@H](C)CO)C(=O)Cc2cc(NS(=O)(=O)c3ccc(F)cc3)ccc2O[C@@H]1CN(C)C(=O)Nc1ccc(C(F)(F)F)cc1 | -1.4 | · | 3.8 | · | ·
COc1ccc(NC(=O)N[C@H]2CC[C@H](CCNC(=O)CCN3CCCCC3)O[C@@H]2CO)cc1 | -0.4 | · | -0.1 | · | ·
COc1ccc(C2c3c(-c4ccccc4O)n[nH]c3C(=O)N2Cc2ccco2)cc1OC (centres undefined) | 0.3 | -0.4 | · | -0.9 | 1.7
COc1ccc(C(=O)Nc2nc(-c3cccs3)cs2)cc1 | · | 15.8 | 1.7 | -2.4 | -48.1
COc1cc(Cc2ccc(N)c(OC)c2)ccc1N | 14.6* | -0.3 | · | -1.5 | 2.0
CN(Cc1cn(C)c2ccccc12)C(=S)Nc1cc(F)cc(F)c1 | · | 57.4* | · | 1.0 | 0.5
CCN(CC)c1ccc(/C=C/c2ccc3ccc(OC)cc3[n+]2CC)cc1 | 0.9 | 321.2* | 6.7 | -2.9 | 2.4
COc1ccccc1CNn1c(-c2cccc(C)c2)nc2ccccc2c1=O | 1.3 | 42.2* | -0.3 | -1.2 | -22.1
CCNC(=O)C[C@H]1C=C[C@H](NC(=O)C2CCC2)[C@H](CO)O1 | -7.8 | · | -5.1 | · | ·
SMILES | TcdB GH inh | PfHsp40 rescue | Mtb BioA inh | FadD28 binding | PrP 5UTR inh
O=C1c2oc3ccc(Cl)cc3c(=O)c2C(c2ccco2)N1CCN1CCOCC1 (centres undefined) | -9.5 | 0.0 | 23.6 | -1.4 | -9.4
Cc1ccc(S(=O)(=O)N[C@@H]2CC[C@@H](CC(=O)NCc3ccc(Cl)c(Cl)c3)O[C@H]2CO)cc1 | 0.7 | · | -5.1 | · | ·
C[C@H](CO)N1C[C@H](C)[C@H](CN(C)Cc2ccc(Oc3ccccc3)cc2)Oc2cc(-c3ccncc3)ccc2S1(=O)=O | 17.2* | · | -2.2 | · | ·
CCC(=O)N(C)C[C@@H]1Oc2cc(-c3ccc(C)cc3)ccc2S(=O)(=O)N([C@H](C)CO)C[C@H]1C | 2.0 | · | 8.3 | · | ·
CO[C@@H]1CN(C)C(=O)c2cc(NC(=O)C3CC3)ccc2OC[C@@H](C)N(Cc2cc(F)ccc2F)C[C@H]1C | 0.7 | · | -1.9 | · | ·
COc1ccc(-c2cn[nH]c2-c2ccc(OCc3ccccc3)cc2O)cc1 | 0.6 | 115.2* | · | -1.4 | -0.7
CSc1nc2ccc(NC(=O)c3ccco3)cc2s1 | · | 2.3 | · | -5.0 | -95.7
Cc1noc(C)c1NC(=O)N(C)C[C@@H]1Oc2ccc(NS(=O)(=O)c3c(C)noc3C)cc2CC(=O)N([C@H](C)CO)C[C@@H]1C | -0.1 | · | 3.8 | · | ·
O=C(CSc1ccccn1)N1CCc2ccccc21 | 5.7 | 72.1* | · | 0.8 | -116.4
Cc1cccc(S(=O)(=O)N2CCCCN3[C@H](CO)[C@@H](c4ccc(-c5ccccc5)cc4)[C@H]3C2)c1 | -1.0 | · | 3.5 | · | ·
C[C@@H]1CN([C@H](C)CO)C(=O)CCCn2cc(nn2)CO[C@@H]1CN(C)S(=O)(=O)c1ccccc1C#N | 0.8 | · | · | · | ·

From PubChem BioAssay
